Screening data (PubChem)
Anthrax LF inh2 = anthrax lethal factor protease inhibition; 0.12% of 360,000 active; inhibition, % at 10 µM; multiplex microsphere protease cleavage assay, LF; P15917; further: plate controls were buffer without enzyme for full effect and enzyme alone for no effect
SARS 3CLpro inh = SARS-CoV 3CLpro protease inhibition; recombinant SARS-CoV 3CLpro, quenched FRET peptide cleavage; inhibition, % at 6 µM; AID 1706; P0C6X7; 0.14% of 290,000 active; in the data active means inhibition above about 12%
BoNT F protease = BoNT F light chain protease inhibition; Multiplex microsphere protease cleavage assay, flow cytometry; inhibition, % at 10 µM; 0.22% of 360,000 active; AID 588497; in the data active means inhibition above about 35%, passing the limit was not always enough; inconclusive means no clear call, values can overlap the other calls; further: plate controls were buffer without enzyme for full effect and enzyme alone for no effect
Autofluor counter = counter-screen for toxin protease inhibitors: compound fluorescence | compound autofluorescence counterscreen, microsphere flow cytometry; stronger effect = higher value | fluorescence intensity (concentration not given with the values) | 3.1% of 360,000 active | AID 624483; in the data active means fluorescence intensity above about 16000; inconclusive means no clear call, values can overlap the other calls
BoNT A protease = inhibitors of Botulinum neurotoxin A light chain protease; 0.17% of 360,000 active; inhibition, % at 10 µM; multiplex microsphere protease substrate cleavage, flow cytometry; further: plate controls were buffer without enzyme for full effect and enzyme alone for no effect
* marks the source's active call; other numbers are inactive results; ? = inconclusive; / = no result shown. Hits are enriched below; roughly 3.5% of the tested compounds scored in any of these assays. Unless noted, no stated cut-off is given here; in the data, active means inhibition above about 30%; inconclusive means no clear call, values can overlap the other calls; inactive means below that.

SMILES | Anthrax LF inh2 | SARS 3CLpro inh | BoNT F protease | Autofluor counter | BoNT A protease
COc1cc(CNCc2ccccc2Cl)ccc1OCC(=O)NC1CCCCC1 | -1.5 | 0.1 | -6.3 | 6265 | -0.5
CCNC(=O)COC(=O)CCC(=O)c1ccc(F)cc1 | 8.1 | 0.6 | -4.5 | 3977 | 0.8
Cc1ccsc1C(=O)C1CCCN(Cc2cc(C(C)C)n[nH]2)C1 (centres undefined) | -0.5 | 4.2 | 3.5 | 4254 | 0.3
COc1ccc(C(CNC(=O)CNC(=O)c2ccccc2Cl)N2CCCC2)cc1 (centres undefined) | -4.1 | / | 8.9 | 7350 | -3.5
CC(C)c1ccc(NC(=O)CSc2n[nH]c(=O)n2-c2cccnc2)cc1 | -2.5 | -1.2 | -1.6 | 5821 | 0.6
COc1ccc(C(=O)C2CCN(CC(=O)Nc3ccccc3F)CC2)cc1 | -3.7 | 5.2 | -6.3 | 4720 | -0.3
CCC(C)NC(=O)CCC(=O)Nc1ccc2nc(N3CCOCC3)cc(C)c2c1 (centres undefined) | -1.5 | -2.6 | 6.5 | 2804 | 0.8
CCCNC(=O)c1cc(OC)c(OC)cc1[N+](=O)[O-] | 0.9 | 1.0 | 1.4 | 24245* | ?
COC(=O)c1ccc(Cl)c(NC(C)=O)c1 | 0.7 | -1.4 | -4.6 | 21958* | ?
Cc1ccc(C(=O)N/N=C\c2ccc([N+](=O)[O-])o2)cn1 | / | -1.9 | / | / | /
CCN(CC)S(=O)(=O)c1ccc(NC(=O)COC(=O)CNS(=O)(=O)/C=C/c2ccccc2)cc1 | -3.1 | 3.4 | -3.8 | 2022 | -0.5
COc1ccc(Nc2nc(N3CCCC3)nc(N3CCCC3)n2)c(OC)c1 | -3.8 | 6.8 | -2.6 | 20538* | -0.6
CCn1c(=O)cc(OCC(=O)Nc2cc(C)ccn2)c2ccccc21 | -1.3 | -16.5 | 1.0 | 22556* | -0.5
Cc1nc2ccc(NC(=S)N3CCN(c4ccccn4)CC3)cc2nc1C | -2.4 | -3.8 | 0.0 | 2391 | 1.8
COc1ccc(Nc2nc(N)nc(C(F)(F)F)n2)c(OC)c1 | -8.7 | 5.5 | 6.1 | 17527* | 5.5
O=C(Cc1ccccc1)NC(c1ccco1)c1c(O)ccc2ccccc12 (centres undefined) | -0.8 | -0.2 | 0.5 | 2696 | -0.3
Nc1nc(-c2c(Cl)cccc2Cl)no1 | -2.3 | -2.6 | 3.6 | 5910 | 0.2
COc1cccc(Cn2c(=S)[nH]c3ccc(N4CCOCC4)cc3c2=O)c1 | -0.7 | -1.2 | -2.6 | 20640* | -3.0
CN1C[C@@H]2C(c3ccccc3)C3(c4cccnc4)CC2(C3)[C@H]1c1ccccc1 (some centres undefined) | -5.2 | / | -5.7 | 3889 | 0.0
O=C(OCCN=C1NS(=O)(=O)c2ccccc21)c1ccccc1 | -7.7 | -7.5 | 11.3 | 6341 | 1.5
Cc1ccc(-c2nnn(CC(=O)N(Cc3cccs3)C(C(=O)NC3CCCC3)c3ccco3)n2)o1 (centres undefined) | -3.0 | -2.8 | 0.7 | 16932* | -1.1
CCOC(=O)c1c(C)c(C(=O)NCCCN2CCCC2=O)c(C)n1CC | 0.4 | -1.7 | -0.1 | 22714* | 1.7
Cc1cnc(NC(=O)CSc2nnc(-c3ccncc3)n2C2CCCCC2)s1 | -2.6 | 5.2 | 2.7 | 8785 | 1.5
CCN(CC)C(=O)c1csc(Nc2ccc(C)cc2)n1 | 3.1 | 1.6 | -1.1 | 11087 | -1.1
Cc1ccc(-c2ccc(/C=C/C(=O)c3ccccc3)o2)cc1 | 19.0 | 5.0 | 6.8 | 2633 | 44.4*
SMILES | Anthrax LF inh2 | SARS 3CLpro inh | BoNT F protease | Autofluor counter | BoNT A protease
C=CCn1c(Cc2cccs2)nnc1SCC(=O)Nc1cccc(OC)c1 | -1.5 | 1.1 | 1.4 | 16319* | 1.0
CCN(CC)Cc1c(C(=O)N/N=C/c2cccc(OCc3cccc(Cl)c3)c2)nnn1-c1nonc1N | -1.4 | -0.8 | -10.5 | 4298 | -2.4
Cc1ccc(-c2nn(C)c(=O)c3ccccc23)cc1S(=O)(=O)N1CCCC1 | -7.1 | -3.6 | -1.6 | 5862 | -0.4
O=C(Nc1cccc2ncccc12)c1ccccc1F | 6.7 | -4.0 | 10.3 | 4504 | -0.9
O=C(NCc1ccc2c(c1)OCO2)C1CC(=O)N(c2ccc(Cl)cc2)C1 (centres undefined) | 9.9 | -0.2 | 3.8 | 3879 | 0.5
O=C1NC2(CCCCC2)N=C1c1ccc(F)cc1 | -0.9 | -1.7 | -5.8 | 22118* | -4.2
Cn1c(C(C(=O)NCC2CCCO2)N(C(=O)Cn2nnc3ccccc32)C2CCCCC2)nc2ccccc21 (centres undefined) | -0.2 | 1.4 | -0.8 | 21506* | -1.5
O=C1CC(c2ccccc2)Cc2nc(N3CCc4ccccc4C3)ncc21 (centres undefined) | -8.0 | 4.3 | 0.0 | 4477 | 0.4
Cc1ccnc(NC(=O)c2cc(-n3cnnc3)ccc2Cl)c1 | 1.6 | -3.3 | 0.3 | 22908* | ?
COc1ccc(C(=O)N2CCN(c3nnnn3-c3ccccc3)CC2)cc1OC | -1.4 | 4.1 | -0.8 | 23177* | -0.3
O=C1OCCC1Sc1nnc(-c2cccc(Br)c2)o1 (centres undefined) | -3.4 | -3.8 | 0.2 | 20056* | 1.5
Cc1nc2ccc(NC(=S)NC(C)C)cc2nc1C | 0.8 | 3.6 | 3.1 | 22287* | 2.9
COc1cccc(-c2nn3c(-c4ccccn4)nnc3s2)c1 | -6.6 | 5.1 | 2.9 | 19346* | ?
CN(/C=C/C(=O)C(F)(F)F)Cc1ccccc1 | -1.6 | 2.6 | -4.2 | 24286* | -2.1
Cc1ccccc1-c1noc(N)c1C#N | -0.2 | -1.8 | -4.6 | 23456* | -0.8
CC(N=Cc1c(O)[nH]c(=O)[nH]c1=O)c1ccccc1 (centres undefined) | -3.6 | -0.4 | -7.6 | 17759* | -3.0
COc1cccc(/C=c2/s/c(=C(\C#N)C(=O)N3CCOCC3)n(-c3ccccc3)c2=O)c1 | -6.8 | 4.3 | 4.7 | 20549* | ?
COc1ccc(-c2nn3c(-c4ccccn4)nnc3s2)cc1OC | 0.8 | 1.3 | 1.9 | 19421* | ?
CCCCN(C(=O)CSc1nnc(-c2ccccc2)n1C)c1c(N)n(Cc2ccccc2)c(=O)[nH]c1=O | -1.2 | -0.8 | -3.8 | 2000 | 0.5
CS(=O)(=O)N(CC(=O)Nc1ccccc1C(=O)NCc1ccco1)c1ccc2c(c1)OCCO2 | -1.6 | 5.5 | -4.0 | 23961* | -1.4
COc1ccc(C2=Nn3c(nnc3C3CCCCC3)SC2)cc1OC | -1.9 | -5.5 | -5.5 | 24718* | -3.0
CC(C)CC(C(=O)NCC1CCCO1)N(C(=O)Cn1nnc(-c2ccc(F)cc2)n1)c1ccccc1F (centres undefined) | -4.7 | -5.8 | -9.1 | 21995* | -3.0
CN(C)c1nc(=NCc2ccco2)ss1 | -5.4 | 0.3 | -3.0 | 3581 | 4.0
O=C(Cn1nnc(-c2ccc(OCc3ccccc3F)cc2)n1)N1CCOCC1 | -2.3 | -5.8 | -2.4 | 22617* | -0.3
CC(C)C(c1nnnn1C1CCCC1)N1CCCc2ccccc21 (centres undefined) | -2.0 | -4.5 | -1.8 | 24060* | -2.8
SMILES | Anthrax LF inh2 | SARS 3CLpro inh | BoNT F protease | Autofluor counter | BoNT A protease
Cc1oc(C(=O)O)cc1COc1ccc2c3c(c(=O)oc2c1)CCC3 | -4.2 | -4.2 | -4.4 | 20992* | ?
Cc1cc(NC(=O)COC(=O)c2c(C)nn(Cc3ccccc3Cl)c2Cl)no1 | -7.0 | -3.3 | -4.0 | 24183* | -3.4
Cc1cccc(OC(=O)N2CCOCC2)c1 | -3.1 | 0.3 | -0.5 | 24289* | -1.0
O=C(Nc1cccc([N+](=O)[O-])c1)c1ccc2nc(N3C(=O)CCC3=O)sc2c1 | -0.5 | 1.5 | -8.0 | 21930* | ?
Cc1ccc(-c2nnn(CC(=O)N(c3ccccc3F)C(CC(C)C)C(=O)NCC3CCCO3)n2)cc1 (centres undefined) | -3.5 | 0.0 | -3.0 | 16688* | -1.1
Nc1cc(=O)[nH]c(SCC(=O)Nc2cccc(Cl)c2)n1 | -1.0 | -0.4 | -3.4 | 17592* | -2.3
COC(=O)COc1ccc(Oc2cc(C)nc(SC)n2)nn1 | 0.8 | 0.5 | -5.9 | 21755* | ?
CC(=O)c1ccc(N2CCN(C(=O)c3cn(Cc4ccccc4)nc3-c3cccnc3)CC2)c(F)c1 | -4.3 | / | -0.7 | 4060 | -0.5
O=C1N=c2ccccc2=C1c1c(O)n(-c2cccc(F)c2)[nH]c1=O | -4.3 | -0.8 | -35.8 | 2076 | -3.7
